From the supplement of paper PMC10981050
Values joined by “and” are separate entries in the source; they are usually repeats but may differ in a detail not shown here. Identical values can stand only once. Counter-ions that a name gives are not always drawn.

Assays:
Test in all cases: cell viability relative to vehicle control; higher = less cytotoxic
Settings in all cases: 10 µM
[1] = system: K562
In short: (§1)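 Four leukaemia lines, as CRISPR-edited mutant clones and isogenic wild-type clones, were tested against Selleck bioactive, kinase and epigenetic probe libraries after removal of identity-inconsistent compounds. Cells were exposed to a single 10 µM dose for 48 h, and CellTiter-Glo luminescence was then read. Viability was calculated relative to the on-plate vehicle control.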

[2] = system: MARIMO
In short: as §1

[3] = system: MOLM14
In short: as §1

[4] = system: OCI-AML2
In short: as §1

Row | SMILES | cell viability ([1]; SRSF2 genotype: SRSF2 P95H/wt) | cell viability ([1]; SRSF2 genotype: SRSF2 wt/wt) [%] | cell viability ([2]; SRSF2 genotype: SRSF2 P95H/wt) [%] | cell viability ([2]; SRSF2 genotype: SRSF2 wt/wt) [%] | cell viability ([3]; SRSF2 genotype: SRSF2 P95H/wt) [%] | cell viability ([3]; SRSF2 genotype: SRSF2 wt/wt) [%] | cell viability ([4]; SRSF2 genotype: P95H/wt) [%] | cell viability ([4]; SRSF2 genotype: wt/wt) [%]
1 | C[C@@H]1O[C@@H](O[C@@H]2[C@@H](O)[C@H](OCCc3ccc(O)c(O)c3)O[C@H](COC(=O)/C=C/c3ccc(O)c(O)c3)[C@H]2O)[C@H](O)[C@H](O)[C@H]1O [Isoacteoside] | 101% and 104% | 91.6 | 99 | 103 | 94.9 | 101 | 100 | 106
2 | Cc1ccc(C(=O)Nc2ccc(Oc3cc4cnn(C)c4cc3-c3cn[nH]c3)c(F)c2)c(=O)n1-c1ccc(F)cc1 | 82.9% and 87.4% | 87.2 | 88.5 | 103 | 8.56 | 12.4 | 27.6 | 31.6
3 | CC(=O)c1ccc(C)cc1O [2'-Hydroxy-4'-methylacetophenone] | 97.1% and 95% | 104 | 95.6 | 103 | 102 | 102 | 94.5 | 107
4 | O=C(O)c1cccnc1Nc1cccc(C(F)(F)F)c1 [Niflumic acid] | 97.2% and 100% | 94.6 | 94.1 | 97.8 | 93.8 | 98.5 | 101 | 104
5 | CCCC(=O)OCOC(=O)C1=C(C)NC(C)=C(C(=O)OC)C1c1cccc(Cl)c1Cl (stereo not given) [Clevidipine Butyrate] | 102% and 105% | 104 | 100 | 107 | 104 | 109 | 107 | 108
6 | NC(=O)NO [Hydroxyurea (Cytodrox)] | 102% and 106% | 103 | 97.5 | 105 | 109 | 108 | 108 | 108
7 | CCn1c(N)c(C(=O)NC)c(=O)c2ccc(C#CC(C)(O)COC)nc21 (stereo not given) | 105% and 99.5% | 97.9 | 87.4 | 93.7 | 48.1 | 55.5 | 64.6 | 64.6
8 | CC[N+](CC)(CC)CCOc1cccc(OCC[N+](CC)(CC)CC)c1OCC[N+](CC)(CC)CC [Gallamine triethiodide (Flaxedil)] | 96% and 97.9% | 91.8 | 101 | 96.8 | 101 | 99.5 | 99 | 95.4
9 | CO[C@H]1/C=C/O[C@@]2(C)Oc3c(C)c(O)c4c(O)c(cc(O)c4c3C2=O)NC(=O)/C(C)=C\C=C\[C@H](C)[C@H](O)[C@@H](C)[C@@H](O)[C@@H](C)[C@H](OC(C)=O)[C@@H]1C [Rifamycin sodium salt] | 35.1% and 16.3% | 13 | 4.5 | 7.05 | 0.49 | 0.44 | 0.38 | 0.42
10 | COc1cccc2cc(-c3nc([C@H]4CC[C@H](C(=O)O)CC4)n4ncnc(N)c34)[nH]c12 | 36.1% and 37% | 32.9 | 51.5 | 47.1 | 29.4 | 24.9 | 26.5 | 27.5
11 | C=C(C)[C@@H]1CC[C@]2(C=O)CC[C@]3(C)[C@H](CC[C@@H]4[C@@]5(C)CC[C@H](O)C(C)(C)[C@@H]5CC[C@]43C)[C@@H]12 [Betulinicaldehyde] | 101% and 97.2% | 102 | 95.1 | 94.2 | 103 | 98 | 94.5 | 92
12 | Nc1nc2cc(-c3ccc4ncc(C(=O)N5CCOCC5)n4c3)ccc2o1 [Serabelisib (INK-1117,MLN-1117,TAK-117)] | 92.2% and 98.4% | 84.2 | 64.5 | 72.4 | 57.7 | 65.2 | 53 | 65.4
13 | CC(=O)OCC1=C(C(=O)O)N2C(=O)[C@@H](NC(=O)Cc3cccs3)[C@H]2SC1 [Cephalothin] | 94.9% and 98.7% | 96.1 | 95.8 | 100 | 94.7 | 101 | 95.1 | 104
14 | COc1cc2c(cc1OC)-c1cc3ccc4c(c3c[n+]1CC2)OCO4 [Epiberberine] | 84.1% and 89.4% | 85.8 | 98.2 | 98.2 | 94.8 | 86.9 | 86.4 | 89.3
15 | O=C(c1ccc(Nc2nccc(-c3cc4ccccc4s3)n2)cc1)N1CCC(N2CCCC2)CC1 | 1.53% and 1.22% | 1.15 | 0.47 | 0.54 | 0.29 | 0.3 | 0.25 | 0.35
16 | C[C@@H]1COC(Nc2ccc3ncnc(Nc4ccc(OCc5nccs5)c(Cl)c4)c3c2)=N1 [Varlitinib] | 86.5% and 83.2% | 88.1 | 89.2 | 109 | 91.7 | 96.3 | 87 | 88.2
17 | Cn1cc(C2=C(c3cn(CCCSC(=N)N)c4ccccc34)C(=O)NC2=O)c2ccccc21 [Ro 31-8220 Mesylate] | 4.21% and 2.6% | 3.72 | 2.81 | 0.92 | 0.22 | -0.01 | 0.07 | 2.11
18 | C[C@H](CCC(=O)O)[C@H]1CC[C@H]2[C@@H]3[C@H](O)C[C@@H]4C[C@H](O)CC[C@]4(C)[C@H]3C[C@H](O)[C@]12C [Cholic acid] | 94.2% and 93.3% | 100 | 91.6 | 98 | 98.9 | 97.6 | 98.5 | 98.9
19 | O=C(NC(NC(=S)Nc1ccc(F)c([N+](=O)[O-])c1)C(Cl)(Cl)Cl)C(c1ccccc1)c1ccccc1 (stereo not given) | 6.8% and 10.6% | 17.6 | 35.5 | 30.2 | 1.5 | 4.68 | 1.61 | 4.06
20 | Cc1c(C(=O)Nc2ccc(N3CCC(N4CCOCC4)CC3)c(C#N)c2)cnn1-c1ccc(Cl)cc1 | 8.99% and 14.7% | 47.6 | 6.27 | 12.2 | 11 | 1.97 | 8.8 | 11.4

Row | SMILES | cell viability ([1]; SRSF2 genotype: SRSF2 P95H/wt) | cell viability ([1]; SRSF2 genotype: SRSF2 wt/wt) [%] | cell viability ([2]; SRSF2 genotype: SRSF2 P95H/wt) [%] | cell viability ([2]; SRSF2 genotype: SRSF2 wt/wt) [%] | cell viability ([3]; SRSF2 genotype: SRSF2 P95H/wt) [%] | cell viability ([3]; SRSF2 genotype: SRSF2 wt/wt) [%] | cell viability ([4]; SRSF2 genotype: P95H/wt) [%] | cell viability ([4]; SRSF2 genotype: wt/wt) [%]
21 | Cc1cn([C@H]2C=C[C@@H](CO)O2)c(=O)[nH]c1=O [Stavudine] | 104% and 107% | 98.3 | 95 | 96.1 | 102 | 103 | 97.2 | 110
22 | C=C1CCC[C@]2(C)C=C3OC(=O)C(C)=C3C[C@@H]12 [Atractylenolide I] | 102% and 110% | 106 | 97.2 | 102 | 103 | 103 | 116 | 91.6
23 | Cc1cccc(-c2[nH]c(C(C)(C)C)nc2-c2ccc3nccnc3c2)n1 | 111% and 95.8% | 99.7 | 108 | 105 | 105 | 101 | 108 | 115
24 | Cc1ccccc1CN1C(=O)C2=C(CCN(Cc3ccccc3)C2)N2CCN=C12 | 48.2% and 48% | 44.5 | 46.4 | 43.9 | 36.8 | 44.5 | 29.3 | 32
25 | CCNC1(C(N)=O)CCN(c2ncnc3c2nc(-c2ccccc2Cl)n3-c2ccc(Cl)cc2)CC1 | 79.4% and 80.8% | 79.1 | 83.1 | 101 | 78.2 | 84.3 | 88.2 | 93
26 | Cc1cc(/C=C/C#N)cc(C)c1Nc1ccnc(Nc2ccc(C#N)cc2)n1 [Rilpivirine] | 35.2% and 46.8% | 50.1 | 61.8 | 59.8 | 49.6 | 43.9 | 44.2 | 48
27 | CC[C@@](C)(Nc1ccnc(-c2c[nH]c3ncccc23)n1)C(=O)NCC(F)(F)F [Decernotinib (VX-509)] | 98.6% and 99.9% | 104 | 95.1 | 96.2 | 88.8 | 106 | 85.1 | 92.2
28 | C[N+]1(C)CCC(=C(c2ccccc2)c2ccccc2)CC1 [Diphemanil Methylsulfate] | 92.5% and 98% | 96.6 | 101 | 106 | 99 | 98.6 | 99.8 | 101
29 | O=C(CCc1ccc(O)cc1)c1c(O)cc(O[C@@H]2O[C@H](CO)[C@@H](O)[C@H](O)[C@H]2O)cc1O [Trilobatin] | 96.2% and 98.8% | 96.8 | 99.7 | 105 | 89.2 | 98.9 | 92.6 | 106
30 | C[N+]1(C)CCCC1C(=O)[O-] (stereo not given) [Stachydrine] | 99.9% and 99.1% | 105 | 97.3 | 100 | 99.6 | 104 | 106 | 102
31 | COc1cc(N2CCC(N3CCN(C)CC3)CC2)ccc1Nc1ncc(Cl)c(Nc2ccccc2S(=O)(=O)C(C)C)n1 | 78.8% and 75.5% | 72.5 | 36.4 | 30.1 | 7.58 | 12.7 | 7.82 | 16.6
32 | c1ccc2occc2c1 [2,3-Benzofuran] | 105% and 91% | 99.1 | 93.7 | 107 | 98.4 | 105 | 90.6 | 98.6
33 | Nc1ncnc2c1c(-c1cnc3[nH]ccc3c1)nn2C1CCCC1 | 6.97% and 21.9% | 9.11 | 27.8 | 26.9 | 9.21 | 13.2 | 2.15 | 7.66
34 | C=C1CCC[C@]2(C)C[C@@H]3OC(=O)C(C)=C3C[C@@H]12 [Atractylenolide II] | 107% and 105% | 99.7 | 96.8 | 102 | 101 | 106 | 103 | 106
35 | CC1=CCC2CC1C2(C)C (stereo not given) | 99.8% and 101% | 99.4 | 95.5 | 94.5 | 98.5 | 99.8 | 97 | 102
36 | C[C@]12CC[C@@H]3c4ccc(O)cc4CC[C@H]3[C@@H]1C[C@@H](O)[C@@H]2O [Estriol] | 104% and 92.3% | 87.9 | 86.4 | 99.5 | 101 | 99.9 | 91 | 101
37 | C[C@@H]1O[C@@H](O[C@H]2[C@H](O[C@H]3CC[C@@]4(C)[C@@H](CC[C@]5(C)[C@@H]4CC=C4[C@@H]6CC(C)(C)CC[C@]6(C(=O)O)CC[C@]45C)[C@]3(C)CO)OC[C@H](O)[C@@H]2O)[C@H](O)[C@H](O)[C@H]1O | 33.7% and 24.8% | 40.6 | 71.8 | 74.1 | 39 | 45.4 | 45 | 48.8
38 | O=c1[nH]c(=O)n([C@H]2C[C@H](O)[C@@H](CO)O2)cc1C(F)(F)F [Trifluridine (Viroptic)] | 85.4% and 99.2% | 85.7 | 48.5 | 52.3 | 52.7 | 18.8 | 21.6 | 26.8
39 | CC(C)(CCCCCC(O)CCCCCC(C)(C)C(=O)O)C(=O)O | 103% and 96.8% | 102 | 106 | 106 | 104 | 104 | 97.5 | 108
40 | Cc1c(NC(=O)c2ccc(C(C)(C)C)cc2)cccc1-c1cn(C)c(=O)c(Nc2ccc(C(=O)N3CCOCC3)cc2)n1 | 94% and 92.1% | 90.8 | 91.5 | 97.4 | 96.1 | 93.4 | 82 | 87.4
